The supplement of paper PMC12669032

How the values were obtained:
Test in all cases: growth AUC relative to DMSO control (median of replicates) (fraction); higher = more growth (less inhibition), active = hit call of the paper
Details in all cases: 20 µM; 24 h;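 active = AUC reduced over 20% with Padj below 0.05 in at least 2 of 3 replicates; inactive = otherwise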
Coprococcus comes = test system: Coprococcus comes
Summary of the method: (§1)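 In round-bottom 96-well plates sealed with pierced gas-permeable seals, gut bacterial monocultures in mGAM were grown anaerobically at 37 °C from OD600 0.05 with 20 µM compound (1% DMSO). OD600 readings were taken hourly for 24 h, and the minimum OD was set to 0. Area under the growth curve was then normalised to the plate median of solvent-only wells, or to row and column medians on the industrial chemical plate. The value given is the median of three biological replicates grown on separate days.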

Escherichia coli ED1a = test system: Escherichia coli ED1a
Summary of the method: as §1

Escherichia coli IAI1 = test system: Escherichia coli IAI1
Summary of the method: as §1

Eubacterium rectale = test system: Eubacterium rectale
Summary of the method: as §1

[1] = test system: Fusobacterium nucleatum subsp. animalis
Summary of the method: as §1

Lactobacillus gasseri = test system: Lactobacillus gasseri
Summary of the method: as §1

Lactobacillus paracasei = test system: Lactobacillus paracasei
Summary of the method: as §1

Odoribacter splanchnicus = test system: Odoribacter splanchnicus
Summary of the method: as §1

[2] = test system: Parabacteroides distasonis
Summary of the method: as §1

Parabacteroides merdae = test system: Parabacteroides merdae
Summary of the method: as §1

Roseburia intestinalis = test system: Roseburia intestinalis
Summary of the method: as §1

Streptococcus salivarius = test system: Streptococcus salivarius
Summary of the method: as §1

Measured: growth AUC

OC(c1ccc(Cl)cc1)(c1cncnc1)c1ccccc1Cl (centres undefined)
active: Parabacteroides merdae 0.299
inactive: Coprococcus comes 0.987 | Escherichia coli ED1a 0.991 | Escherichia coli IAI1 0.973 | Eubacterium rectale 1.14 | [1] 1.01 | Lactobacillus gasseri 0.922 | Lactobacillus paracasei 1.12 | Odoribacter splanchnicus 0.611 | [2] 0.886 | Roseburia intestinalis 1 | Streptococcus salivarius 0.939

COP(=S)(OC)Oc1cc(Cl)c(Br)cc1Cl
inactive: Coprococcus comes 0.982 | Escherichia coli ED1a 0.987 | Escherichia coli IAI1 0.965 | Eubacterium rectale 1.03 | [1] 0.952 | Lactobacillus gasseri 1.06 | Lactobacillus paracasei 0.996 | Odoribacter splanchnicus 1.02 | [2] 0.946 | Parabacteroides merdae 0.917 | Roseburia intestinalis 1.03 | Streptococcus salivarius 0.995

CCCCN(CCCC)SN(C)C(=O)Oc1cccc2c1OC(C)(C)C2
inactive: Coprococcus comes 1.09 | Escherichia coli ED1a 0.972 | Escherichia coli IAI1 1.01 | Eubacterium rectale 1.22 | [1] 1.02 | Lactobacillus gasseri 0.884 | Lactobacillus paracasei 0.981 | Odoribacter splanchnicus 1 | [2] 0.895 | Parabacteroides merdae 0.951 | Roseburia intestinalis 0.942 | Streptococcus salivarius 1

CN(C)C(CSS(=O)(=O)c1ccccc1)CSS(=O)(=O)c1ccccc1
inactive: Coprococcus comes 1.03 | Escherichia coli ED1a 0.97 | Escherichia coli IAI1 1.01 | Eubacterium rectale 1.53 | [1] 0.932 | Lactobacillus gasseri 0.85 | Lactobacillus paracasei 0.95 | Odoribacter splanchnicus 0.98 | [2] 0.95 | Parabacteroides merdae 0.992 | Roseburia intestinalis 1.02 | Streptococcus salivarius 0.973

O=S1(=O)OCC2C(CO1)C1(Cl)C(Cl)=C(Cl)C2(Cl)C1(Cl)Cl (centres undefined)
inactive: Coprococcus comes 1.01 | Escherichia coli ED1a 0.991 | Escherichia coli IAI1 1 | Eubacterium rectale 1.01 | [1] 0.935 | Lactobacillus gasseri 0.919 | Lactobacillus paracasei 1.02 | Odoribacter splanchnicus 1.02 | [2] 1.09 | Parabacteroides merdae 0.955 | Roseburia intestinalis 0.915 | Streptococcus salivarius 0.991

Clc1nc(Cl)nc(Nc2ccccc2Cl)n1
inactive: Coprococcus comes 1.03 | Escherichia coli ED1a 1.01 | Escherichia coli IAI1 0.998 | Eubacterium rectale 0.859 | [1] 1.02 | Lactobacillus gasseri 0.991 | Lactobacillus paracasei 1.01 | Odoribacter splanchnicus 1.08 | [2] 1.04 | Parabacteroides merdae 0.969 | Roseburia intestinalis 1.04 | Streptococcus salivarius 1.03

CNC(=O)/C(=N\OC)c1ccccc1Oc1ccccc1
inactive: Coprococcus comes 1.01 | Escherichia coli ED1a 1.01 | Escherichia coli IAI1 1 | Eubacterium rectale 0.963 | [1] 0.974 | Lactobacillus gasseri 1.05 | Lactobacillus paracasei 0.986 | Odoribacter splanchnicus 0.961 | [2] 1.02 | Parabacteroides merdae 0.99 | Roseburia intestinalis 0.995 | Streptococcus salivarius 0.999

CCOCn1c(-c2ccc(Cl)cc2)c(C#N)c(Br)c1C(F)(F)F
inactive: Coprococcus comes 1.02 | Escherichia coli ED1a 0.99 | Escherichia coli IAI1 0.99 | Eubacterium rectale 1.03 | [1] 1.05 | Lactobacillus gasseri 0.904 | Lactobacillus paracasei 0.992 | Odoribacter splanchnicus 0.951 | [2] 0.924 | Parabacteroides merdae 0.834 | Roseburia intestinalis 0.983 | Streptococcus salivarius 0.944

C[C@@H](Oc1ccc(Oc2cnc3cc(Cl)ccc3n2)cc1)C(=O)O
inactive: Coprococcus comes 1.05 | Escherichia coli ED1a 1.02 | Escherichia coli IAI1 1 | Eubacterium rectale 0.987 | [1] 1.08 | Lactobacillus gasseri 0.997 | Lactobacillus paracasei 1.04 | Odoribacter splanchnicus 0.97 | [2] 0.983 | Parabacteroides merdae 1.03 | Roseburia intestinalis 1.04 | Streptococcus salivarius 1.01

CCOC(=O)CCN(Cc1ccccc1)SN(C)C(=O)O/N=C(/C)SC
inactive: Coprococcus comes 0.985 | Escherichia coli ED1a 0.995 | Escherichia coli IAI1 0.988 | Eubacterium rectale 1.08 | [1] 0.837 | Lactobacillus gasseri 0.909 | Lactobacillus paracasei 1.02 | Odoribacter splanchnicus 1.08 | [2] 1.02 | Parabacteroides merdae 0.99 | Roseburia intestinalis 0.987 | Streptococcus salivarius 0.976

CCOC(=O)CCN(SN(C)C(=O)Oc1cccc2c1OC(C)(C)C2)C(C)C
inactive: Coprococcus comes 1.01 | Escherichia coli ED1a 0.994 | Escherichia coli IAI1 1.01 | Eubacterium rectale 1.1 | [1] 0.907 | Lactobacillus gasseri 0.911 | Lactobacillus paracasei 1.01 | Odoribacter splanchnicus 1.02 | [2] 1.05 | Parabacteroides merdae 0.979 | Roseburia intestinalis 1.02 | Streptococcus salivarius 0.998

O=C(NC(=O)c1c(F)cccc1F)Nc1ccc(Cl)cc1
inactive: Coprococcus comes 0.97 | Escherichia coli ED1a 0.993 | Escherichia coli IAI1 1 | Eubacterium rectale 1.01 | [1] 0.987 | Lactobacillus gasseri 0.93 | Lactobacillus paracasei 0.965 | Odoribacter splanchnicus 0.985 | [2] 1.07 | Parabacteroides merdae 0.99 | Roseburia intestinalis 0.983 | Streptococcus salivarius 0.992
